About 79,000 compounds went through this panel and 15% of them were active in at least one assay; those are over-represented in the sample as a whole. A number with no mark means an inactive call. Calls of active or inactive are those of the source. Cut-off read from the data, not from the text of the source: active = growth inhibition above about 70%; inactive = the rest.
Experiment: NCI Yeast Anticancer Drug Screen. Data for the cln2 rad14 strain (AID 165);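 note: 0% = growth equal to vehicle treated cultures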
Settings: S. cerevisiae cln2 rad14 strain, at 5.0 µM (retest, dose inferred, filed as 0.5), hits give high values
In short: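 Yeast strain cln2 rad14, bearing defects in cell cycle control and DNA repair, serves as the test system; values reflect growth inhibition compared with vehicle.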

| Compound | growth inhibition |
| --- | --- |
| Oc1c(Br)cc(Cl)cc1Br | -11% |
| COc1ccc(C2Oc3ccc(Cl)cc3C=C2[N+](=O)[O-])cc1OC (stereo not given) | 63% |
| COC(=O)C(=O)CC(=O)c1cccc(Cl)c1 | 6% |
| O/N=C(/C[N+]12CN3CN(CN(C3)C1)C2)c1ccc(I)cc1 | -1% |
| COc1cc(CCN=Cc2cc(Cl)cc(Cl)c2O)c([N+](=O)[O-])cc1OC | 35% |
| COc1ccc2c(c1OC)C1=C(C2=O)c2cc3c(cc2CCN1)OCO3 | 2% |
| CC(C)(C)[Si](C)(C)OCC1OC(n2cc(I)c(N)nc2=O)C(O[Si](C)(C)C(C)(C)C)C1O[Si](C)(C)C(C)(C)C (stereo not given) | 1% |
| O=S(=O)(Nc1ccccn1)c1ccc(NCc2c3ccccc3nc3cc(Cl)ccc23)cc1 | 6% |
| OCc1ccc2c(c1)CC1(C2)Cc2cc3c(cc2C1O)CCC3 (stereo not given) | 5% |
| COc1cc(C(c2cc3c(cc2O)OCO3)N2CCOCC2)ccc1O (stereo not given) | 1% |
| CCCCCCCCCCCCCCSC(=N)N | 41% |
| Cc1ccccc1NC(=S)Nc1ccccc1O | -5% |
| c1cc2cc(Cc3ccc4[nH]ccc4c3)ccc2[nH]1 | 16% |
| N=C(N)c1ccc(-c2ccc(-c3ccc(C(=N)N)cc3)o2)cc1 | -2% |
| O=c1oc2c/c(=C\c3ccccc3)c(=O)c3cccc1c3-2 | -7% |
| CCCCCCCC(=O)/C=C/c1ccc(C)cc1 | -62% |
| COc1ccc(CCC2(C)OCCC(C)O2)cc1 (stereo not given) | 10% |
| O=C(O)C(SC1=NNC2(C(=O)N1)c1ccccc1-c1ccccc12)SC1=NNC2(C(=O)N1)c1ccccc1-c1ccccc12 | 4% |
| CC1(C)NNC(=S)NN1 | 12% |
| O=C([O-])c1ccccc1[I+]c1ccc(C2CCCCC2)cc1 | 3% |

| Compound | growth inhibition |
| --- | --- |
| ClC1=C(Cl)C(Cl)(C(Cl)(Cl)Cl)C(Cl)=C1Cl | 99% (active) |
| Cn1nc(N)c2cccnc21 | 3% |
| CC(C)(C)c1ccc(-n2c3nc(=O)n(-c4ccccc4C(F)(F)F)c(=O)c-3cc3ccccc32)cc1 | 13% |
| C/C(=N\Nc1ccccn1)c1ccccn1 | 56% |
| COc1ccc2c(C)cc(N/N=C(\C)c3ccccn3)nc2c1 | -6% |
| CC([NH-])C(=O)O.[Cu+2].[NH-]C(Cc1cnc[nH]1)C(=O)O (stereo not given) | 4% |
| COc1ccc(C)cc1NC(=O)ON=C1CCCCC1 | 38% |
| Oc1c(N(Cc2ccccc2)Cc2ccccc2)ccc2cccnc12 | -15% |
| Cc1ccc2[nH]c3cc4ccncc4cc3c2c1 | 35% |
| Cc1ccc2nn(-c3ccc(O)cc3)nc2c1 | 6% |
| Oc1ccc2c(ccc3ccccc32)c1 | -3% |
| ClCc1ccc2ccc3ccc(CCl)nc3c2n1 | 29% |
| CC(=O)c1c(O)c2ccc(Cl)cc2[nH]c1=O | 25% |
| O=C(c1ccc(Cl)cc1)c1ccc(OCCCOc2ccc(C(=O)c3ccc(Cl)cc3)cc2)cc1 | -30% |
| C=C1CC2(C[C@@H](c3ccccc3)O[C@@H](c3ccccc3)C2)OC1=O (stereo not given in full) | 35% |
| O=C(N=Nc1c(O)[nH]c2ccccc12)C(O)(c1ccccc1)c1ccccc1 | 26% |
| C/C(=N\O)c1ccc2c3c(ccc([N+](=O)[O-])c13)CC2 | 0% |
| N#CS/C(Cl)=C(/C(Cl)=C(Cl)Cl)[N+](=O)[O-] | -5% |
| N#C/C(=C1C=C/C(=N/O)C=C/1Cl)c1ccccc1 | -15% |
| O=C1/C(=C/c2ccc(Cl)c(Cl)c2)CN(C(=O)CCN2CCOCC2)C/C1=C\c1ccc(Cl)c(Cl)c1 | 90% (active) |
